# PubChem BioAssay (NCATS)
# Inconclusive results are not listed. Values without a mark were called inactive. Activity calls are given as the source filed them. The call rests on the fitted dose curve; in most records, active means well fitted cell-killing curve with a large enough effect; inconclusive means small, poorly fitted or top-dose-only effect; inactive means no such curve, though single readings can be large or run the other way.
# Test: qHTS of pediatric cancer cell lines to identify multiple opportunities for drug repurposing: Primary screen for MG 63 (6-TG R) cells (AID 1347105); further: nearly all actives have a fitted effect of over 50% in size
# Details: MG 63 (6-TG R) viability, CellTiter-Glo, 48 h; series mostly up to 46 µM; activity change, negative = cytotoxic: at the top concentration
# Source text: Drug repurposing or repositioning has been offered as a strategy for drug development in oncology programs. This approach has special potential for childhood cancers and other rare or orphan diseases, where the expected return on new drug development has been a disincentive to pharmaceuticals. […] In this project we exploit the poly-pharmacology of drugs to discover new indications via phenotypic screening of a panel of 19 well-characterized cell lines derived from solid tumors seen in children and adolescents. The goal is to identify approved drugs with previously unrecognized anticancer properties that has the potential to reveal new mechanisms and biological processes involved in carcinogenesis or drug resistance. We employed a titration-based paradigm (quantitative high-throughput screening or qHTS), where all compounds were tested at multiple concentrations for their effect on cell viability. Concentration-response curves (CRCs) were derived directly from the primary screen, and both potency and efficacy values were used to identify compounds with robust bioactivity profiles. We screened the NIH Chemical Genomics Center (NCGC) Pharmaceutical Collection (NPC) and Mechanism Interrogation Plate (MIPE) small molecule collections of approved and investigational compounds against these cell lines; and measured metabolically active cells after 48 hours of compound treatment as a proxy for cell viability. […] Assay Submitter: Nathalia J. Martinez, National Center for Advancing Translational Sciences, National Institutes of Health, Rockville, MD, USA; email: natalia.martinez@nih.gov Shen, M et al. Quantitative high-throughput phenotypic screening of pediatric cancer cell lines identifies multiple opportunities for drug repurposing. Oncotarget 2017 Dec 19;9(4):4758-4772. PMID 29435139.
# The cells were obtained from University of North Carolina (UNC), Pediatric Preclinical Testing Program (PPT), and Coriell Institute (CI). qHTS cell viability assay: Cells were assayed in growth media at a density of 500-1,000 cells/well. Five microliters of cells were dispensed into 1,536-well, white, solid-bottom, TC-treated plates (Greiner Bio One) using a multidrop dispenser and incubated at 37 degrees C, 5% CO2, under a humidified atmosphere for 5 hours. Twenty-three nanoliters of compounds and controls (neutral control DMSO or positive control bortezomib at final concentration of 2.3 µM) were subsequently transferred by Kalypsys pintool. For primary screens, the MIPE collection was tested at 11-point dilutions (final concentrations range from 0.78 nM to 46 µM) and the NPC collection at 8-point dilutions (final concentrations range from 0.59 nM to 46 µM). Compounds tested in follow-up screens were assayed at 11-point dilutions. Cells were incubated for 48 hours, followed by addition of 3 µL of CellTiter-Glo (Promega). After a 15 min incubation at room temperature, samples were analyzed for luminescence intensity using a ViewLux High-throughput CCD imager equipped with clear filters.
# On the % scale 0 is the no-effect control and ±100 the full control effect.
Compound,"activity change, negative = cytotoxic",Potency
CCCCC/C=C\C/C=C\C/C=C\C/C=C\CCCC(=O)NCC(=O)O,31.9%,
CNC(C)(C)Cc1ccccc1,-24.3%,
CCC1(c2ccccc2)C(=O)N(COC)C(=O)N(COC)C1=O,-11.6%,
CCN(CC)CCc1c[nH]c2ccccc12,1.73% [at 155 µM],
c1ccc(CN2CCNCC2)cc1,-22.6% [at 155 µM],
COP(=S)(OC)Oc1ccc(SC)c(C)c1,-12.5%,
CCCCCCCCCC(=O)O[C@H]1CC[C@H]2[C@@H]3CCC4=CC(=O)CC[C@@H]4[C@H]3CC[C@]12C,-2.51%,
C[C@]12CCC(=O)C=C1CC[C@@H]1[C@@H]2CC[C@]2(C)C(=O)CC[C@@H]12,-18.9%,
Clc1cccc(SC2CCNCC2)n1,-11.8%,
CC(=O)OCC1=C(C(=O)O)N2C(=O)[C@@H](N)[C@H]2SC1,-9.45% [at 16.1 µM],
CN1CC[C@]23c4c5ccc(O)c4O[C@H]2[C@@H](O)CC[C@H]3[C@H]1C5,-13.7% [at 92.7 µM],
O=C(N/N=C/c1ccc([N+](=O)[O-])o1)c1cc([N+](=O)[O-])cc([N+](=O)[O-])c1O,21.6%,
CC[N+]1(CC)CCC(OC(=O)C(O)(c2ccccc2)c2ccccc2)C1 (stereo not given),-27%,
CN1CC[C@]23c4c5ccc(O)c4O[C@H]2[C@@H](O)C=C[C@H]3[C@H]1C5,-25.4% [at 92.7 µM],
O=C(CCCN1CCC2(CC1)C(=O)NCN2c1ccccc1)c1ccc(F)cc1,8.1%,
Oc1ccc(Cl)cc1,-22.1%,
CCC1(c2ccc(N)cc2)CCC(=O)NC1=O (stereo not given),,inactive
CC(C)c1c(CN(C)C(C)Cc2ccccc2)n(C)n(-c2ccccc2)c1=O (stereo not given),-23.2%,
CCCOC(=O)c1cncn1C(C)c1ccccc1 (stereo not given),-12.6%,
CC(C)(C)NCC(O)c1ccccc1Cl (stereo not given),-26.1%,

Compound,"activity change, negative = cytotoxic",Potency
C=CCC1(C(C)CC)C(=O)NC(=O)NC1=O (stereo not given),-19.6%,
CNCC(=O)c1ccc(O)c(O)c1,-29.8%,
COc1cc(OC)c(OC)cc1C=O,,inactive
O=P1(N(CCCl)CCCl)NCCCO1 (stereo not given),,inactive
C[C@]12Cc3cn[nH]c3C[C@@H]1CC[C@@H]1[C@@H]2CC[C@@]2(C)[C@H]1CC[C@]2(C)O,-10%,
c1ccc2c(c1)sc1ccccc12,-9.83%,
CCN(CCO)CCn1c(Cc2ccccc2)nc2c1c(=O)n(C)c(=O)n2C,-19.3%,
O=C1OC(c2ccc(O)c(S(=O)(=O)O)c2)(c2ccc(O)c(S(=O)(=O)O)c2)c2c(Br)c(Br)c(Br)c(Br)c21,5.12%,
O=C1c2ccccc2C(=O)c2ccccc21,-0.405% [at 16.1 µM],
CC(=O)NC1CCSC1=O (stereo not given),-7.96%,
CCC(C)C(C)(COC(N)=O)COC(N)=O (stereo not given),-23.3%,
Clc1ccccc1N1CCNCC1,-21%,
COC(=O)C(Cl)C(=O)OC,-19%,
CC(=O)C1CCOC1=O (stereo not given),-11.5%,
CC(C)(C)NCC(O)c1cc(Cl)c(N)c(C(F)(F)F)c1 (stereo not given),-7.42%,
CCN[C@@H](C)Cc1cccc(C(F)(F)F)c1,-9.22%,
CC(C)C[C@H](CN)CC(=O)O,-6.74%,
CCOP(=S)(OCC)Oc1ccc2c(C)c(Cl)c(=O)oc2c1,2.86%,
O=c1[nH]oc2c1CCNC2,-24.4%,
COc1cc(CC(C)N)cc(OC)c1OC (stereo not given),-27.4% [at 92.7 µM],
